This passage reports Potency, activity change, negative = inhibition and activity change, negative = cytotoxicity results from PubChem BioAssay (NCATS).

Inconclusive results are not listed. A number with no mark means an inactive call. Calls of active or inactive are those of the source. Calls follow the shape of the dose curve; as a rule, active = well fitted curve in the direction sought with a large enough effect; inconclusive = small, poorly fitted or top-dose-only effect, or another doubt; inactive = no such curve, though single readings can be large; an effect the other way counts as inactive or inconclusive.

Experiment [1] deals with SKOV3. Description: Primary qHTS to identify gynecologic anti-cancer compounds using libraries of approved drugs and bioactive compounds (AID 1345084). Also: nearly all actives have a fitted effect of over 55% in size. Particulars: Gynecologic cancer cell panel viability, ATPlite luminescence, 48 h; series mostly up to 57.5 µM. In short, it runs like this: (§1)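 Cytotoxicity screen measuring ATP content by luciferase luminescence. Each compound is applied at five concentrations for 48 h at 37 C with 5% CO2.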
(Quantitative high-throughput screening tests each substance at several concentrations.)

Experiment [2] concerns Tov112D. The description is as above. The settings on record: Gynecologic cancer cell panel viability, ATPlite luminescence, 48 h; series mostly up to 57.5 µM. In short, it runs like this: as §1
In general terms: In ATP-based viability assays light output follows the ATP content of the culture.

Experiment [3] concerns Tov-21-G. Described as above. Particulars: Gynecologic cancer cell panel viability, ATPlite luminescence, 48 h; series mostly up to 57.5 µM. An outline of the steps:
as §1

The nature of experiment [4]: qHTS assay to identify inhibitors of the type 1 interferon - major histocompatibility complex class I in skeletal muscle: Counter screen cell viability and HiBit confirmation (AID 1347412). As to all read-outs here: nearly all actives have a fitted effect of over 60% in size. Particulars: iHSKM muscle cells + IFN-b, HiBiT or CellTiter-Glo, 24 h; for Potency: HiBiT; for activity change, negative = inhibition: Viability, at 45.9 µM (top of the series). In short, it runs like this:
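Duplicate plates, pinned identically: one read for HiBiT-tagged endogenous HLA-B luminescence, the other for ATP-content viability via CellTiter Glo. Cells were genome-engineered human myoblasts given 4 ng/ml IFN-b; compounds 12-pt, 1:3 from 46 uM final; 24 hr exposure.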
% is scaled to controls: 0 for no effect and ±100 for the full control effect; potency is read from the fitted curve at half-maximal effect.

For `CC1COC2(CCN(c3nc(=O)c4cc(C(F)(F)F)cc([N+](=O)[O-])c4s3)CC2)O1` (centres undefined), the Potency result in experiment [1] and in experiment [2] was “inactive” throughout.

For `COc1cc2c(Oc3ccc(NC(=O)C4(C(=O)Nc5ccc(F)cc5)CC4)cc3F)ccnc2cc1OCCCN1CCOCC1`, the results for the Potency in experiment [1], in experiment [3] and in experiment [2] were 22.4 µM (active), 15.8 µM (active) and 12.6 µM (active), respectively.

`Cn1c(CNc2ccc(C(=N)N)cc2)nc2cc(C(=O)N(CCC(=O)O)c3ccccn3)ccc21`: the Potency entry in experiment [1], in experiment [3] and in experiment [2] was “inactive” in each case.

`O=C(c1ccc(Nc2nccc(-c3cc4ccccc4s3)n2)cc1)N1CCC(N2CCCC2)CC1`: the values for the Potency in experiment [1], in experiment [3] and in experiment [4] were 25.1 µM (active), 28.2 µM (active) and 17.6 µM (active), respectively. The Potency result in experiment [2] is “inactive”.

`CC1(O)CC(c2nc(-c3ccc4ccc(-c5ccccc5)nc4c3)c3c(N)nccn23)C1` (centres undefined): the Potency entry in experiment [1], in experiment [3] and in experiment [2] was “inactive” in each case. Further, the activity change, negative = inhibition in experiment [4] is -13.8%.

With `Nc1ccccc1NC(=O)c1ccc(CNc2nccc(-c3cccnc3)n2)cc1`, the Potency in experiment [1] was 3.98 µM (active); in experiment [3], 2.82 µM (active); in experiment [2], 3.55 µM (active); in experiment [4], 3.94 µM (active). Moreover, the activity change, negative = inhibition in experiment [4] is 3.24%.

For `CN(C1CCc2c(c3ccccc3n2CC(=O)O)C1)S(=O)(=O)c1ccc(F)cc1` (centres undefined), the Potency entry in experiment [1], in experiment [3] and in experiment [2] was “inactive” throughout.

For the compound `Nc1nc(NCCNc2ncc(-n3ccnc3)c(-c3ccc(Cl)cc3Cl)n2)ccc1[N+](=O)[O-]`, the Potency entry in experiment [1], in experiment [3] and in experiment [2] was “inactive” each time. In addition, the Potency in experiment [4] was 15.7 µM (active). The activity change, negative = inhibition in experiment [4] was -15.1%.

Consider `C[C@]12CC[C@H](O)CC1=CCC1C2CC[C@]2(C)C(n3cnc4ccccc43)=CCC12` (some centres undefined), for which the Potency entry in experiment [1], in experiment [3] and in experiment [2] was “inactive” each time.

As for `COc1c(OCCCN2CCOCC2)ccc2c3n(c(=NC(=O)c4cnc(N)nc4)nc12)CCN3`, the Potency in experiment [1] is 0.0631 µM (active). Besides, the activity change, negative = cytotoxicity in experiment [2] was -17.3% [at 11.6 µM].
